Test results reported in PubChem BioAssay.
Unmarked numbers belong to inactive results.

Experiment: resazurin metabolic signal in A549 cells – cell-based, resazurin fluorescence, 24 h, PK04 Diversity Set, profiling panel (AID 1171); also: test concentration not given here
Conditions: A549 viability, higher = more signal, called active from +8 up or from −8 down

SMILES | z-score
CC=CC(O)C1C=CC2C(=O)NC(=O)C2N1Nc1ccc(Cl)cc1Cl (stereo not given) | -0.458
CCCCN1CC=CC23O[C@@H]4/C=C\CCCOC(=O)C4[C@H]2C(=O)N(C(CO)C(C)C)[C@@H]3C1=O (stereo not given in full) | -0.61
COc1ccc([Si](C)(C)[C@H]2[C@H](CC(=O)N3Cc4ccccc4C[C@H]3CO)O[C@@]3(C(=O)N(C)c4c(Br)cc(C)cc43)[C@@H]2C)cc1 | -2.92
CC(C)(C)N1CC=CC23O[C@@H]4/C=C\CCCOC(=O)C4[C@H]2C(=O)N(CCCCCO)[C@@H]3C1=O (stereo not given in full) | -0.543
C=C(CCCC)/C(=C/C[C@H](OC(=O)c1ccncc1)c1ccccc1OCCO)c1cc(C(=O)OC)ccc1OC | 0.613
COc1ccc(C(=O)Nc2ccc(CN3C(=O)[C@@]4(O[C@@H](CCn5cc(CCO)nn5)[C@H]([Si](C)(C)c5ccc(OC)cc5)[C@H]4C)c4ccccc43)cc2)cc1 | -3.31
C#CCN1[C@@H](Cc2ccccc2)C(=O)O[C@H](Cc2ccccc2)[C@@H]1/C=C/C1CC1 | 3.08
O=C1C=C(c2ccccc2)C(=O)C2=C1CC([C@H]1Oc3ccccc3S(=O)(=O)N3CCC[C@@H]13)=CC2 | -0.0039
COC(=O)[C@@]1(Cc2ccccc2)[C@H]2c3cc(C(=O)N4CCCC4)n(Cc4ccc(OC)c(OC)c4)c3C[C@H]2CN1C(=O)c1ccccc1 | 0.613
O=C1c2ccccc2[C@@]2(Cc3ccccc3N(Cc3ccccc3)C2=O)[C@H](c2ccc(CO)cc2)N1Cc1ccccc1Cl | -0.166
C=C(CCCC)C(=O)CC[C@@H](OC(=O)c1ccccc1-c1ccccc1C(=O)O)c1ccccc1OCCO | 0.573
COC(=O)C1(Cc2ccccc2)C=C2C(=C(C)C(=O)C2C)CN1 (stereo not given) | -1.21
CC[C@@H]1C=C(C(=O)O)[C@H](c2ccc(OC)cc2)N1S(=O)(=O)c1ccc(C)cc1 | -0.599
COc1ccc([Si](C)(C)[C@@H]2[C@@H](CC(=O)N(CCO)Cc3ccccc3)O[C@]3(C(=O)N(Cc4ccc(I)cc4)c4ccccc43)[C@H]2C)cc1 | -2.88
COc1ccc([Si](C)(C)[C@@H]2[C@@H](CC(=O)N3CCC[C@H]3CO)O[C@]3(C(=O)N(Cc4cccc(N5CCCCC5=O)c4)c4ccccc43)[C@H]2C)cc1 | -1.6
CCOC(=O)C[C@H]1[C@H](OC(=O)Cc2ccc3c(c2)OCO3)[C@@H](NC(=O)c2ccc3ccccc3n2)c2cc(OCCCO)ccc2N1C(=O)Cc1ccc(OC)cc1 | -0.64
O=C1[C@H]2C=C(I)[C@H](C[C@@H]2OCCCCCCO)[C@@]12CO2 | 0.339
C=C(CCCC)/C(=C/C[C@H](OC(C)=O)c1cccc(OCCO)c1)c1cnc2ccccc2c1 | 0.395
O=C(NC1CC1)[C@@H]1c2ccccc2C(=O)N(CC23CC4CC(CC(C4)C2)C3)[C@H]1c1ccc(CO)cc1 | 1.5
C=CC[C@@]12N=C(c3ccc(OCCCO)cc3)O[C@@H]1c1ccccc1N(CCC)C2=O | 0.0626
C=CCOC(=O)[C@@H]1[C@H]2C(=O)O[C@H](c3ccccc3)[C@H](c3ccccc3)N2[C@H](c2ccc(OCCOC(=O)[C@H]3C[C@H]4C(=O)NCC(=O)N4[C@H]3c3cccc(OCCO)c3)cc2)[C@@]12C(=O)Nc1ccc(I)cc12 | 0.169
COC(=O)C(CC#Cc1ccc2c(c1)[C@]1(C(=O)N2)[C@H](C(=O)N2CCc3cc(OC)c(OC)cc3C2)[C@H]2C(=O)O[C@H](c3ccccc3)[C@H](c3ccccc3)N2[C@@H]1c1ccccc1OCCO)C(=O)OC | -0.694
C=CCOC(=O)[C@@H]1[C@H]2C(=O)O[C@H](c3ccccc3)[C@H](c3ccccc3)N2[C@H](c2ccc(OCCOC(=O)[C@H]3C[C@H]4C(=O)N[C@@H](CCCCN(C)C)C(=O)N4[C@H]3c3ccc(O)cc3)cc2)[C@@]12C(=O)Nc1ccc(I)cc12 | 0.923
COc1ccc([Si](C)(C)[C@@H]2[C@@H](CC(=O)N3CCC[C@H]3CO)O[C@]3(C(=O)N(Cc4ccc(N5CCOC5=O)cc4)c4ccccc43)[C@H]2C)cc1 | -1.77
CC1CC/C=C\[C@H]2OC34C=CCN(c5ccc6ccccc6c5)C(=O)[C@H]3N(C(C)CO)C(=O)[C@@H]4C2C(=O)O1 (stereo not given in full) | -0.0299
CCCCCCc1nc(-c2ccc(-c3ccc(Cl)c(Cl)c3)o2)cc2c1[Si](C(C)C)(C(C)C)OC2 | 1.19
CCOC(=O)C1=CC[C@@H](c2ccccc2)N(S(=O)(=O)c2ccc(C)cc2)[C@H]1c1ccccc1I | 0.998
COC(=O)[C@]1(Cc2ccccc2)N=C(c2ccc(OCCCO)cc2)O[C@@H]1c1ccccc1CN=[N+]=[N-] | -4.59
CC(C)=CCCC=C(C)C(O)C1C=CC2C(=O)N(c3ccccc3)C(=O)C2N1Nc1ccc(C#N)cc1 (stereo not given) | -1.18
CCOC(=O)C[C@H]1[C@H](OC(=O)c2ccccc2-c2ccccc2)[C@@H](NC(=O)C2CCCCC2)c2cc(OCCCO)ccc2N1C(=O)c1ccc2ccccc2n1 | -0.417
